Results from PubChem BioAssay (NCATS).
Inconclusive results are not listed. Activity calls are given as the source filed them. The call rests on the fitted dose curve; in most records, active means well fitted inhibition curve with a large enough effect; inconclusive means small, poorly fitted or top-dose-only effect; inactive means no such curve, though single readings can be large or run the other way.

assay: BET inhibitor-based combinations targeting novel dependencies in MECOM-rearranged (r) AML: OCI-AML3 cell line (AID 2202232); settings: CellTiter-Glo luminescence, 48 h; Potency: OCI-AML3 viability; series mostly up to 46 µM
Method in brief: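 Each compound was tested at eleven concentrations on cells seeded at 500/well. After two days' incubation, ATP-based luminescence reported viability; responses relative to DMSO and blank wells yielded AUC and cell-line-centred Z-AUC.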
Further: nearly all actives have a fitted effect of over 35% in size.
Potency means the concentration at half of the fitted maximal effect.

Row | SMILES | Potency
1 | COc1cc(-c2cn(C)c(=O)c3cnccc23)cc(OC)c1CN(C)C | 4680 nM (active)
2 | COc1cc([C@@H](CC(=O)O)c2ccc(C)c(CN3C[C@@H](C)Oc4ccccc4S3(=O)=O)c2)cc2nnn(C)c12 | inactive
3 | CC(=O)c1ccc2c(c1)c1cc(C(C)=O)ccc1n2CCNC(C)C | 1050 nM (active)
4 | COc1cc2c(NC3CCN(C)CC3)nc(N3CCCN(C)CC3)nc2cc1OCCCN(C)C | inactive

assay: BET inhibitor-based combinations targeting novel dependencies in MECOM-rearranged (r) AML: HNT-34 cell line (AID 2202234); settings: HNT-34 AML viability, CellTiter-Glo luminescence, 48 h; series mostly up to 46 µM
Method in brief: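 First, 500 cells per well were seeded; next, drugs were pinned as 11-point doses; then plates sat 48 hr in the incubator; finally CellTiter-Glo was added and luminescence read, with AUC and Z-AUC computed.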

Row | SMILES | Potency
5 | CC(=O)O/N=C1\C(=O)N(Cc2cc(Cl)ccc2Cl)c2ccc(Cl)cc21 | 2950 nM (active)
6 | CN1N=C(N)c2cn([C@@H]3O[C@H](COP(=O)(O)O)[C@@H](O)[C@@H]3O)c3ncnc1c23 | 468 nM (active)
7 | O=C(NO)c1cnc(NC2(c3ccccc3)CC2)nc1 | 6610 nM (active)
8 | C=CC(=O)N1CC[C@@H](Oc2nc(Nc3ccc(N4CCC(N5CCN(C)CC5)CC4)cc3)c(C(N)=O)nc2CC)C1 | 7230 nM (active)
9 | C=CC(=O)Nc1cccc(Oc2nc(Nc3ccc(N4CCN(C)CC4)c(F)c3)nc3[nH]ccc23)c1 | 1320 nM (active)
10 | O=C(/C=C/c1ccc(CN(CCO)CCc2c[nH]c3ccccc23)cc1)NO | 148 nM (active)
11 | Cc1oc(=O)oc1CN1CCN(c2cc3c(cc2F)c(=O)c(C(=O)O)c2n3C(C)S2)CC1 (stereo not drawn) | inactive
12 | COc1cc2c3c(n(CCCn4ccnc4)c(=O)c2cc1OC)-c1cc2c(cc1C3=O)OCO2 | 26.3 nM (active)
13 | CN[C@@H]1[C@@H](O)[C@@H](O[C@@H]2[C@@H](O)[C@H](O[C@H]3O[C@H](CN)[C@@H](O)[C@H](O)[C@H]3O)[C@@H](N)C[C@H]2NC(=O)C(O)CN)OC[C@]1(C)O (stereo partly drawn) | inactive
